Data: PubChem BioAssay (NCATS)
“And” between values parts separate entries of the source, which are not always exact repeats. Equal values may be shown once. Results filed as inconclusive are left out. A call without a number means that no potency is given here. A number with no mark means an inactive call. The source made the active and inactive calls. Unless noted, calls come from the whole dose curve; as a rule, active = well fitted curve in the direction sought with a large enough effect; inconclusive = small, poorly fitted or top-dose-only effect, or another doubt; inactive = no such curve, though single readings can be large; an effect the other way counts as inactive or inconclusive.

Assays:
[1] = target: Voltage-gated inwardly rectifying potassium channel KCNH2 (Homo sapiens) (UniProt Q12809); experiment: qHTS Assay for Small Molecule Inhibitors of the Human hERG Channel Activity (AID 588834);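 note: top concentration of the series differs between compounds; lower thallium flux fluorescence means stronger hERG block; nearly all actives have a fitted effect of over 50% in size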
Chain of Voltage-gated inwardly rectifying potassium channel KCNH2 (Homo sapiens) (Q12809 whole entry, looked up): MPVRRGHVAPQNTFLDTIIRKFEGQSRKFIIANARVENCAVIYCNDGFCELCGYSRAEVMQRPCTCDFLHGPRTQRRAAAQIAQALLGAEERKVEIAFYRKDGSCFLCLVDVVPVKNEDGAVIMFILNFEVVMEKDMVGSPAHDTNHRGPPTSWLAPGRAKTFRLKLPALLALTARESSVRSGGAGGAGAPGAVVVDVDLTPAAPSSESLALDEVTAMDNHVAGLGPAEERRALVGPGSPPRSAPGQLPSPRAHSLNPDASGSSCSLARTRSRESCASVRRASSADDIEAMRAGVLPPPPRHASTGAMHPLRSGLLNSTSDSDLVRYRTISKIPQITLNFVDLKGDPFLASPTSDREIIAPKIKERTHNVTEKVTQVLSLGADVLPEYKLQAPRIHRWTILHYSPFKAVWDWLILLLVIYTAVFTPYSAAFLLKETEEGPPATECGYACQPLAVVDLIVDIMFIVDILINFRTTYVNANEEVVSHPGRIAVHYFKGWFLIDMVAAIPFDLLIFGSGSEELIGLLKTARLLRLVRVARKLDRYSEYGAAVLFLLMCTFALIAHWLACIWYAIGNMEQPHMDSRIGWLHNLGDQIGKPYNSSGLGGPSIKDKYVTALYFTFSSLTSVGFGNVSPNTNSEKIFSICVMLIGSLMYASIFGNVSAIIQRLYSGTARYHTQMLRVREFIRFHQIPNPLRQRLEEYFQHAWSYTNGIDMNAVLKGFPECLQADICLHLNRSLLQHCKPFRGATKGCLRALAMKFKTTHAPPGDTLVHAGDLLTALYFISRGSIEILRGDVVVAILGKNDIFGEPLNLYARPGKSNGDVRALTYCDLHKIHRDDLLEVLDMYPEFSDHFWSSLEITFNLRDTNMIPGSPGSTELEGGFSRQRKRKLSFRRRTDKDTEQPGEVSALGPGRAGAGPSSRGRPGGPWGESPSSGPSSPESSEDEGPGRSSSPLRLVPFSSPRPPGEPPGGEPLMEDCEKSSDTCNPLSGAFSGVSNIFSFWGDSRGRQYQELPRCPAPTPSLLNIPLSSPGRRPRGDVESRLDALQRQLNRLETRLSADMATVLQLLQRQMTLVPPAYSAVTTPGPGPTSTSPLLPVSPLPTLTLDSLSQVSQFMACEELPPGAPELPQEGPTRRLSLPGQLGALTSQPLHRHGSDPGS
How it was run: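 Thallium serves as surrogate for K+ influx through BacMam-delivered hERG in U2OS cells. Compounds are added for about 10 minutes after dye loading; stimulation buffer then starts flux, monitored kinetically on FDSS.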

[2] = target: Thyroid hormone receptor beta (Homo sapiens) (UniProt P10828); experiment: qHTS assay for small molecule antagonists of thyroid hormone receptor beta signaling (AID 588547; active = well fitted inhibition curve with a large enough effect in the signal ratio, with a control signal flat, not every such curve was filed as active; the % refers to the signal ratio;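 note: cells stimulated with 0.4 nM T3 agonist during compound exposure; series mostly up to about 77 µM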); settings: TR-UAS-bla HEK293, beta-lactamase ratio, antagonist mode, 18 h
Chain of Thyroid hormone receptor beta (Homo sapiens) (P10828 whole entry, looked up): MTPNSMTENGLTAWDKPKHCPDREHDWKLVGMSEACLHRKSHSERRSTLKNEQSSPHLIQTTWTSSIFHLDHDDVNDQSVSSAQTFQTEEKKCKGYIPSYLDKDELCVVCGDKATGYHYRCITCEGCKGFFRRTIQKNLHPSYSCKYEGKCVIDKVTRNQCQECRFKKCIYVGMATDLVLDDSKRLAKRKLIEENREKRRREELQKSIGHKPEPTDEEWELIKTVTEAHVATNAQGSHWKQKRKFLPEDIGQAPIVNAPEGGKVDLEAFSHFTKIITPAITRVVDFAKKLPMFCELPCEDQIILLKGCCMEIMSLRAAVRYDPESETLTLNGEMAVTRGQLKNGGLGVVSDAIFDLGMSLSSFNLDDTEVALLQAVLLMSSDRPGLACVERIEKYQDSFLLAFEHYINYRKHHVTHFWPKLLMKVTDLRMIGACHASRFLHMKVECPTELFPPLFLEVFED
How it was run: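 Inhibition of T3-driven (0.4nM final) beta-lactamase reporter activity was measured over 0.59 nM to 92 uM compound after 18 h at 37 C. The cells were GripTite HEK293 TR-UAS-bla in charcoal/dextran-stripped serum, with CCF4 ratio read-out and IC50 from Hill fits.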

[3] = target: Luciferin 4-monooxygenase (Photinus pyralis) (UniProt P08659); experiment: Biochemical firefly luciferase enzyme assay for NPC (AID 624030);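 note: purified P. pyralis luciferase at 10 nM with luciferin and ATP substrate; series mostly up to about 59 µM; nearly all actives have a fitted effect of over 70% in size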
Chain of Luciferin 4-monooxygenase (Photinus pyralis) (P08659 whole entry, looked up): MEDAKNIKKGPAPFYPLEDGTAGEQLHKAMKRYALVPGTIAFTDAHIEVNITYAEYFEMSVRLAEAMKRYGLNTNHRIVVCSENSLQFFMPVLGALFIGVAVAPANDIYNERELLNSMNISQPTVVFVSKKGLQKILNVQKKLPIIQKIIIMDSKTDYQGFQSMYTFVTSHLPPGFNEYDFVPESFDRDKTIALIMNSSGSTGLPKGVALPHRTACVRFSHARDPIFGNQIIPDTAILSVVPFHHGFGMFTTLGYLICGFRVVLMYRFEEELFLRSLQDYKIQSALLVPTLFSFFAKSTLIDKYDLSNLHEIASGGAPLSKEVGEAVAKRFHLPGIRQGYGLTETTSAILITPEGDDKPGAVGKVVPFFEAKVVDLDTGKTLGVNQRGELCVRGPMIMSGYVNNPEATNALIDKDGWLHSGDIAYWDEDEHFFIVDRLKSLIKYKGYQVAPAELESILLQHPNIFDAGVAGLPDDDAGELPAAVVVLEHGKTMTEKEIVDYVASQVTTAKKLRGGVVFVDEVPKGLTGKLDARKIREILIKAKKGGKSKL
How it was run: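 Direct inhibition of firefly luciferase enzyme (10 nM final, 50 mM Tris Acetate) assessed by luminescence within 5 minutes. Percent activity scaled between DMSO and PTC124 positive control, with concentration-effect curves classified by fit quality and response.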

[4] = S16 Schwann cell viability assay (CellTiter-Glo assay) (AID 624031);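 note: native untransfected S16 rat Schwann cells; cellular ATP luminescence as a viability measure; series mostly up to about 58 µM; nearly all actives have a fitted effect of over 70% in size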
How it was run: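 Following overnight culture in 10% FBS DMEM, parental S16 rat Schwann cells are dosed for 24 h at 37 °C. Viability is read as CellTiter-Glo luminescence and expressed as % activity relative to DMSO (0%) and no-cell wells.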

[5] = S16 Schwann cell PMP22 intronic element firefly luciferase assay (AID 624032); note: series mostly up to about 58 µM; nearly all actives have a fitted effect of over 30% in size
How it was run: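 Luciferase reporter of PMP22 intronic-element expression in stably transfected S16 rat Schwann cells, read by ONE-Glo luminescence after 24 h compound exposure at 37 C. Activity scaled between DMSO (0%) and positive-control PTC124; concentration-effect curves quality-classified.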

[6] = qHTS assay for small molecule activators of the p53 signaling pathway (AID 651743; active = well fitted activation curve with a large enough effect in the signal ratio, not every such curve was filed as active; the % refers to the signal ratio; note: series mostly up to about 92 µM); settings: HCT-116 p53RE-bla, beta-lactamase FRET ratio, 16 h; hits give high values
How it was run: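 A beta-lactamase reporter under p53 response element control, stably carried by HCT-116 cells, reported pathway activation. Test compounds were applied for 16 hours at 37 C, and fluorescence was measured 2 hours after adding the B/G FRET substrate.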

[7] = qHTS assay for small molecule activators of the nuclear factor-kappa B (NF-kB) signaling pathway (AID 651749; active = well fitted activation curve with a large enough effect in the signal ratio; the % refers to the signal ratio; note: series mostly up to about 77 µM); settings: NF-kB-bla ME-180 cells, beta-lactamase FRET ratio, 16 h; hits give high values
How it was run: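 FRET-based beta-lactamase detection in ME-180 cells reports NF-kB response-element-driven transcription following overnight (16 hr) compound treatment.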

[8] = qHTS assay for small molecule agonists of the antioxidant response element (ARE) signaling pathway (AID 651741; active = well fitted activation curve with a large enough effect in the signal ratio; the % refers to the signal ratio; note: potency is the fitted concentration of half-maximal effect)
How it was run: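 Agonist activity is measured as ARE-driven beta-lactamase expression in a stable HepG2 reporter line, using 16 h compound treatment at 37 C and a FRET substrate fluorescence readout after 2 h.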

[9] = S16 Schwann cell PMP22 intronic element beta-lactamase assay (AID 624044; calls by dose curve; note: nearly all actives have a fitted effect of over 15% in size)
How it was run: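 Beta-lactamase reporter under a PMP22 intronic regulatory element in stable S16 rat Schwann cells; 24 h compound exposure. 460 nm blue signal normalized between DMSO (0%) and potassium clavulanate, with 535 nm FRET tracking viability; curves classed by r2 and response.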

[10] = qHTS assay for small molecule disruptors of the mitochondrial membrane potential - 1 hr assay (AID 651754; calls by dose curve; note: nearly all actives have a fitted effect of over 35% in size; note: potency is the fitted concentration of half-maximal effect)
How it was run: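 Read-out: dye fluorescence at 490 nm ex/535 nm em (monomers) and 540 nm ex/590 nm em (aggregates) in HepG2 cells. Compound exposure 1 hr at 37C, followed by 30 min dye loading.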

Compound	Potency [1]	activity change % (negative = inhibition) [2]	Potency [3]	outcome [4]	Potency [5]	activation [6]	activation [7]	Potency [8]	outcome [9]	Potency [10]
CN1CC(=O)NC1=N	inactive	–	–	–	–	–	–	–	–	–
Cc1c(C(=O)NCCO)[n+](=O)c2ccccc2n1[O-]	inactive	-3.26%	inactive	inactive	inactive	3.58%	-3.75%	–	–	–
Cc1cc(=O)[nH]c(=S)[nH]1	inactive	15.5%	–	inactive	inactive	-1.35%	-0.135%	–	–	–
Cc1ccc2c(c1)c1c3n2CCNC3CCC1 (stereo unspecified)	inactive	–	–	–	–	–	–	–	–	–
C=CCNC(N)=S	inactive	-17.1%	inactive	inactive	inactive	-1.91%	-0.527%	inactive	–	–
Cc1c(N(C)C)c(=O)n(-c2ccccc2)n1C	inactive	-16.1% and 15.3%	inactive	inactive	inactive	–	1.01% and 2.73%	inactive	inactive	inactive
O=C(O)CCCCC1CCSS1 (stereo unspecified)	inactive	1.34%	inactive	inactive	inactive	-5.57% and 16.2%	-0.268% and -2.59%	48.6 µM (active) and 37.6 µM (active)	–	–
CC(=O)NS(=O)(=O)c1ccc(N)cc1	–	-0.298%	–	inactive	inactive	-3.02%	-0.656%	–	inactive	inactive
CC1CC(OC(=O)c2ccccc2O)CC(C)(C)C1 (stereo unspecified)	–	-8.08%	–	inactive	inactive	-6.41%	-1.08%	–	inactive	inactive
CC(=O)Nc1cccc(O)c1	inactive	8.82%	inactive	inactive	inactive	-0.0293%	0.693%	inactive	–	–
OC[C@@H](O)[C@@H](O)[C@H](O)[C@H](O)CO	–	-14.9%	inactive	inactive	–	-0.611%	-2.19%	–	–	–
FC(F)(F)C(Cl)Br (stereo unspecified)	inactive	8.04%	–	inactive	inactive	-1.4%	–	–	–	–
O=C(/C=C/c1ccc(O)c(O)c1)O[C@@H]1C[C@@](OC(=O)/C=C/c2ccc(O)c(O)c2)(C(=O)O)C[C@@H](O)[C@@H]1O	inactive	–	–	–	–	–	–	–	–	–
Nc1ccc(S(=O)(=O)c2ccc(N)cc2)cc1	inactive	-17.4% and -7.69%	inactive	inactive	–	-4.8% and 0.655%	2.3% and -6.03%	inactive	inactive	inactive
CC(=O)OCC(COC(C)=O)OC(C)=O	inactive	-1.64% and -0.0126%	inactive	inactive	inactive	–	0.2% and 0.487%	inactive	–	–
O=C1C(c2[nH]c3ccccc3c2O)=Nc2ccccc21	inactive	0.455%	–	inactive	–	-4.39%	-0.0626%	47.3 µM (active)	inactive	–
O=C1c2cccc(O)c2C(=O)c2c(O)cccc21	inactive	-11.3%	inactive	inactive	–	3.77%	-0.734%	29.8 µM (active)	inactive	4.73 µM (active)
CCCCCC(N)=O	inactive	-10.5%	–	inactive	–	0.75%	0.129%	inactive	–	–
CC(=O)Nc1ccc(C(=O)O)cc1	inactive	2.92%	inactive	inactive	–	-0.0847%	-1.2%	–	–	–
Cc1ccc(C(C)C)c(O)c1	inactive	-7.05%	inactive	inactive	inactive	-1.75%	-1.79%	inactive	–	–
COC(=O)c1ccc(O)cc1	inactive	-5.41%	inactive	inactive	–	–	-2.57%	19.3 µM (active)	–	–
Cc1cc(C)nc(NS(=O)(=O)c2ccc(N)cc2)n1	inactive	-2.95% and 11.9%	inactive	inactive	–	-3.59% and 3.14%	–	inactive	–	–
CC(C)=CCC/C(C)=C/CO	inactive	13.2%	inactive	inactive	inactive	-2.29%	-0.602%	inactive	inactive	–
